Compounds with a hit are over-represented: about 4.3% of the library has one in this group of screens.
SMARCA2 act: SMARCA2 (BRM) function activators, primary screen, cell-based, luminescence, high throughput. activation, % at 9.1 µM. 370,000 tested, 1% active. AID 652017, 2013. MG213 cells, MMTV-luciferase reporter, dexamethasone, overnight; in the data active means activation above about 7.8%;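 further: 0% = vehicle wells and 100% = reference activator wells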
HSF1 inhib: HSF1 inhibitors in luciferase reporter cells, primary screen, cell-based, NIH3T3, luminescence. NIH3T3-HGL HSE-luciferase, MG132-induced, luminescence 8 h; active compounds read low. 300,000 tested, 0.77% active. activity change, negative = inhibition, % at 7.5 µM (by protocol). AID 2098, 2009;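 active means more than half of replicate wells show activity change below -50%, luminescence cut by over half; inconclusive means some wells, but at most half, below -50%; inactive means no replicate well below -50%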;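 further: luciferase reports HSF-1 transcriptional activity via heat shock element; 0% = median of DMSO wells and -100% = zero luminescence signal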
Wnt bcat act: Wnt/beta-catenin pathway activators, primary screen, cell-based, plate reader, single point; Wnt/beta-catenin reporter cell assay, activator; activation, % at 9.35 µM; 300,000 tested, 1.2% active; AID 743398, 2014; in the data active means activation above about 30%, passing the limit was not always enough; inconclusive means no clear call, values can overlap the other calls;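 further: 0% = neutral control wells and 100% = positive control wells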
esBAF inh: Bmi1 luciferase reporter increase in mESCs, primary screen, esBAF inhibitor project, mouse ES cells, Bmi1 luciferase knock-in, single point; reporter increase, % at 12.5 µM; 350,000 tested, 2% active; 24 h; 100% = twice the neutral-well signal; in the data active means activation above about 40%; inconclusive means no clear call, values can overlap the other calls;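 further: 0% = median of the plate's neutral control wells and 100% = double that signal; a rise in the Bmi1 reporter signal indicates esBAF inhibition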
HSF1 activator: HSF-1 activators, primary screen, NIH3T3-HGL cells, MG132 stress, luminescence, single point. NIH3T3-HGL HSF-1 luciferase reporter, 8 h; 100% = twice DMSO control signal. activation, % at 9 µM. 300,000 tested, 1.7% active. AID 504408, 2011;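 active means mean replicate activation of at least 50% with a set share of replicates each reaching 50%; inconclusive means only one of those two conditions met; inactive means mean below 50% and too few replicates reaching it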;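 further: 0% = median of the neutral control wells and 100% = twice that signal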
MITF TRPM1 HTS: activators of MITF-driven TRPM1 promoter reporter, primary screen, cell-based, SK-MEL-5, luciferase, single point; SK-MEL-5 TRPM1-promoter luciferase, 24 h; % of positive control, neutral wells = 0; activation, % at 12.5 µM; 300,000 tested, 0.75% active; AID 588334, 2011;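 active means mean activation of at least 80% with every replicate also reaching 80%; inconclusive means mean reaches 80% but some replicate falls short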;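 further: 0% = neutral control wells and 100% = parthenolide positive control wells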
* = called active by the depositor; ? = inconclusive; . = no result shown; ! = not confirmed by another sample.

SMILES	SMARCA2 act	HSF1 inhib	Wnt bcat act	esBAF inh	HSF1 activator	MITF TRPM1 HTS
C[C@H]1CN([C@@H](C)CO)C(=O)c2cc(NC(=O)Nc3ccccc3)ccc2O[C@@H]1CN(C)C(=O)Nc1ccc2c(c1)OCO2	.	.	.	-4	.	.
O=C(c1ccccn1)N1C[C@H]2[C@@H](c3ccccc31)[C@H](CO)N2C(=O)CC1CC1	.	.	.	-3	.	.
O=C(CSc1nnc(-c2cccc(Br)c2)o1)N1CCNC1=O	5	.	-1	62*	.	88*
C[C@@H]1CCCCO[C@H](CN(C)Cc2ccccc2)[C@H](C)CN([C@H](C)CO)C(=O)c2cc(NC(=O)Nc3ccccc3)ccc2O1	.	.	.	0	.	.
C[C@H]1CCCCO[C@@H](CN(C)C(=O)Nc2ccc(F)cc2)[C@@H](C)CN([C@@H](C)CO)C(=O)c2cc(NC(=O)c3ccccc3)ccc2O1	.	.	.	7	.	.
O=C(OCC(=O)N(Cc1ccccc1)Cc1ccccc1)c1cccc(O)c1	-3	.	3	-1	.	-1
COc1cccc(C(=O)Nc2ccccc2)c1	2	3	.	52*	30	.
CCC(=O)Nc1ccc(C(=O)OCc2ccccc2Cl)cc1	4	61	.	?	116*	121*
C[C@@H]1CN([C@@H](C)CO)C(=O)c2cc(NC(=O)c3ccncc3)ccc2O[C@@H]1CN(C)S(=O)(=O)c1cn(C)cn1	.	.	.	2	.	.
CCOC(=O)c1ccc(-n2c(CN3CCN(CC)CC3)nc3ccc([N+](=O)[O-])cc3c2=O)cc1	7.9*	-12	0	-2	-8	-16
C/C(=C\c1ccccc1)C(=O)NCc1ccco1	1	2	32*	.	14	31
CCCn1c(NC(=O)c2cccc(S(=O)(=O)N3CCCC3)c2)nc2ccccc21	-3	-54*	-15	-3	-52	-51
C[C@@H]1CN([C@@H](C)CO)C(=O)c2cc(-c3ccccc3)cnc2O[C@@H]1CN(C)C(=O)Cc1ccccn1	.	.	.	-1	.	.
Cc1cc(C(=O)COC(=O)c2ccc(NC(=O)CC#N)cc2)c(C)n1-c1ccc(OC(F)F)cc1	-7	.	-2	.	.	-2
Cc1ccc2nc(-c3cccc(Br)c3)c(CC3CCCCC3)n2c1	0	.	24	46*	.	.
CC(C)(C)C(=O)NC1=NN(c2c(Cl)cc(Cl)cc2Cl)C(=O)C1	2	-9	2	.	-25	-3
Cc1ccc(-c2nnc(SCC(=O)Nc3ccc4c(c3)oc3ccccc34)n2C)c(Cl)c1	2	14	.	35	57*	.
COc1cc(OC)cc(C(=O)NCc2cccnc2)c1	3	1	-1	-9	37	-4
O=C(COC(=O)C1CC2CCCC(C1)C2=O)Nc1nc(-c2ccc(F)c(F)c2)cs1 (centres undefined)	1	7	19	70*	17	41
COc1ccc(NC(=O)Nc2ccc3c(c2)C(=O)N([C@H](C)CO)C[C@@H](C)[C@H](CN(C)C(=O)NC2CCCCC2)OCCCC[C@H](C)O3)cc1	.	.	.	6	.	.
Cc1cccc(NC(=O)C2=C(O)c3ccccc3N(C)S2(=O)=O)c1	-4	4	5	5	4	-15
Cc1cc(NC(=O)c2noc3c2CCCCC3)no1	.	-11	7	11	-11	70
NS(=O)(=O)c1ccc(CCNC(=O)c2cc(-c3ccccc3)nc3ccccc23)cc1	0	21	3	3	64*	0
Oc1c(C=Nc2ccc(Cl)cn2)sc2ccccc12	4	-10	46*	.	-1	46
CCCCc1ccc(-c2nc(N)n[nH]2)cc1	2	11	35*	29	38	57
SMILES	SMARCA2 act	HSF1 inhib	Wnt bcat act	esBAF inh	HSF1 activator	MITF TRPM1 HTS
COC(=O)C(Cc1ccc(O)cc1)NC(=O)c1ccc2c(c1)OCCO2 (centres undefined)	3	-5	10	55*	12	19
O=C1c2ccccc2CN1CCSC(=S)N1CCSCC1	.	23	.	.	25	.
CC(=O)N1CCN(c2ccc(NC(=O)c3ccc4ccccc4c3)cc2)CC1	2	22	12	37	41	31
CCN(CC)CCOc1ccc(/C(=C(/Cl)c2ccccc2)c2ccccc2)cc1	-6	18	-5	-14	67*!	-11
COc1cc(/C=N\Nc2nc3ccccc3o2)cc(OC)c1OC	0	12	?	51*	25	70
CCCCCCCN(C(=O)CCl)c1ccccc1C	-1	34	.	-6	94*	-16
O=C(c1ccccc1)c1ccc(N2CCCC2)cc1	5	22	20	60*	38	94*
Cc1cccc(OCC(=O)OC2CCN(C)CC2)c1	1	-55*	.	2	-61	-3
O=C(CN(C(=O)c1csnn1)c1ccc(F)c(Cl)c1)NCc1ccccc1	2	2	1	-5	-10	0
CCOC(=O)c1ccc(N=Nc2c(C)[nH]n(-c3ccccc3)c2=O)cc1	-1	-10	-2	-1	2	.
COc1ccccc1C1N=C(c2ccccc2C)NO1 (centres undefined)	4	28	29	.	?	68
CC(C)(C)c1ccc(OCc2ccc(C(=O)NCc3cccnc3)o2)cc1	4	57	51*	?	112*	59
Nc1ccc2c(c1)C(=NO)c1ccccc1-2	-2	.	-2	?	.	50
c1ccc(-c2noc(-c3cccc4ccccc34)n2)cc1	6	30	.	76*	?	38
Cc1cc(C)cc(-n2c(C)cc(C(=O)CSc3nnnn3C)c2C)c1	1	11	.	26	-3	16
O=C(Nc1cccnc1)OC1CCCCC1	-1	3	4	.	-2	14
O=C(c1ccc(-c2ccccc2Cl)o1)N1CCC1	5	.	20	84*	.	?
C=C1C(=O)O[C@@H]2C[C@@H](C)[C@@H]3C=CC(=O)[C@@]3(C)[C@@H](OC(C)=O)[C@H]12	-9	-86*	-21	.	-87	.
O=C(/C=C/c1c[nH]c2ccccc12)c1ccccc1	5	35	.	.	47	33
O=C(CCn1cccn1)N1CCCC(N2CCN(c3cccc(C(F)(F)F)c3)CC2)C1 (centres undefined)	0	3	32*	-8	1	-13
Cc1ccccc1S(=O)(=O)N1CC[C@@H]2[C@@H](CO)Nc3ccc(C#Cc4ccccc4)cc3[C@@H]21	.	.	.	6	.	.
C/C(=N/Nc1ccc([N+](=O)[O-])cc1)c1ccc(C)cc1C	2	18	14	38	25	70
